Compounds with a hit are over-represented: about 0.93% of the library has one in this group of screens.
CIT2-GFP yeast = modulators of TOR pathway CIT2-GFP in S. cerevisiae; actives 0.065% (n = 320,000); S. cerevisiae CIT2-GFP strain, flow cytometry, 3 h; 100 means same as DMSO wells; AID 2029; GFP response vs DMSO, % at 10 µM;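 active means GFP response relative to DMSO above a set limit, near the screen mean plus 3 SD, cut at about 150% in these data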;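 further: ratio of well median GFP fluorescence to mean of DMSO wells on the plate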
AGP1-GFP MLPCN = alters AGP1-GFP fluorescence in TOR pathway yeast screen; GFP response vs DMSO, % at 10 µM; S. cerevisiae AGP1-GFP multiplex flow cytometry, 3 h; GFP as percent of DMSO wells; actives 0.02% (n = 320,000);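 active means GFP response relative to DMSO above a set limit, near screen average plus 3 SD, cut at about 150% in these data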;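 further: median GFP channel fluorescence of the gated AGP1 strain per well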
RPL19A TOR yeast = yeast TOR pathway RPL19A-GFP modulation. S. cerevisiae RPL19A-GFP strain, flow cytometry, 3 h; active compounds read low. percent response vs DMSO, % at 10 µM. actives 0.3% (n = 330,000);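 active means percent response vs DMSO below 50%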;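 further: median channel GFP fluorescence of the barcoded RPL19A-GFP strain; lower means less RPL19A-GFP as with rapamycin TOR inhibition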
LAP4-GFP MLPCN = modulators of TOR pathway LAP4-GFP in S. cerevisiae; S. cerevisiae LAP4-GFP multiplex, flow cytometry GFP, 3 h; median GFP as percent of DMSO wells; GFP response vs DMSO, % at 10 µM; actives 0.34% (n = 320,000); AID 2023;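 active means GFP response vs DMSO above a set limit, about the screen mean plus 3 SD, cut at about 150% in these data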
MEP2 TOR yeast = modulators of TOR pathway MEP2-GFP in S. cerevisiae. S. cerevisiae MEP2-GFP strain, flow cytometry GFP, 3 h; 100% = DMSO control level. GFP response vs DMSO, % at 10 µM. actives 0.51% (n = 330,000);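 active means GFP response versus DMSO above a set limit, roughly screen mean plus 3 SD, cut at about 180% in these data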;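 further: median GFP fluorescence of the barcode-gated MEP2-GFP cells per well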
LAP4 cherry2 = second confirmation of modulators of TOR reporter LAP4-GFP in yeast; shares compounds with LAP4-GFP MLPCN; S. cerevisiae LAP4-GFP strain, flow cytometry GFP, 3 h; GFP response vs DMSO, % at 10 µM; actives 20% (n = 590);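 active means GFP signal as percent of the solvent control above about 150%, meaning raised reporter expression, limit read from the data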
MEP2-GFP pick2 = reconfirmed MEP2-GFP TOR pathway modulator in yeast; shares compounds with LAP4-GFP MLPCN; S. cerevisiae MEP2-GFP strain, flow cytometry GFP, 3 h; GFP response vs DMSO, % at 10 µM; actives 10% (n = 590); AID 2622;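 active means GFP signal above 150% of the solvent control wells, that is a rise of more than half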;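 further: median channel GFP fluorescence of all gated yeast cells per well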
RPL19A-GFP pick2 = yeast RPL19A-GFP TOR reporter modulation, second cherry pick; shares compounds with LAP4-GFP MLPCN; S. cerevisiae RPL19A-GFP strain, flow cytometry GFP, 3 h; active compounds read low; 100% means same as DMSO wells; GFP response vs DMSO, % at 10 µM; actives 3% (n = 590);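 active means under 65% GFP response relative to DMSO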;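 further: median GFP channel fluorescence per well over the all cells gate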
CIT2 GFP CP2 = second confirmation of modulators of TOR reporter CIT2-GFP in yeast; actives 8% (n = 590); AID 2624; S. cerevisiae CIT2-GFP strain, flow cytometry GFP, 3 h; DMSO control wells read 100%; GFP response vs DMSO, % at 10 µM; shares compounds with LAP4-GFP MLPCN;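 active means GFP response vs DMSO above about 150%, limit read from the data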;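 further: median green fluorescence per well over all gated yeast cells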
AGP1-GFP pick2 = second confirmation of modulators of TOR reporter AGP1-GFP in yeast; percent response vs DMSO, % at 10 µM; AID 2643; shares compounds with LAP4-GFP MLPCN; 590 tested, under 10 active; S. cerevisiae AGP1-GFP strain, flow cytometry GFP, 3 h;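 active means over 150 percent of DMSO response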;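 further: median GFP channel fluorescence over all cells without mother daughter split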
Yeast autofluor = counter-screen for compound autofluorescence in yeast s288c cells; 610 tested, under 10 active; shares compounds with LAP4-GFP MLPCN; S. cerevisiae s288c, 520 nm autofluorescence, flow cytometry, 3 h; active compounds read high; zero means same as solvent-only cells; fluorescence change (kMESF span) at 33 µM;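 active means fluorescence span over the dose series, or activity score, above about 33, limit read from the data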
s288c autofl DR = yeast s288c autofluorescence artifact in dose response | S. cerevisiae s288c parental, compound autofluorescence, flow cytometry, 3 h | 110 tested, under 10 active | fluorescence change (span) at 33 µM | AID 488829 | shares compounds with LAP4-GFP MLPCN;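 active means fluorescence change span, or the activity score built from it, above 25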
TORC1 bypass gr = stops wildtype yeast growth while TORC1 bypass cells still grow. shares compounds with LAP4-GFP MLPCN. S. cerevisiae BY4741 spot growth rating, 48-72 h; active compounds read low. growth rating (0-3) at 30 µM. 120 tested, under 10 active;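 active means growth rating at most 1 for wild type yeast while the TORC1 bypass strain still grows fully, rated 3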
Of the large screens only hits and unclear results are named; the others gave an inactive call (follow-up assays come after a bar, where shown).

COc1ccccc1NC(=S)NNC(=O)c1ccccc1	none (no result: AGP1-GFP MLPCN)
O=C(c1cccc([N+](=O)[O-])c1)N1CCN(c2ccc(Cl)cc2)CC1	none
O=C(O)CCCc1ccc2c(c1)CCc1ccccc1-2	LAP4-GFP MLPCN 173 | LAP4 cherry2 inactive | MEP2-GFP pick2 inactive | RPL19A-GFP pick2 inactive | CIT2 GFP CP2 inactive | AGP1-GFP pick2 inactive
COC(=O)Cn1cc(/C=C/c2cc[n+](C)cc2)c2ccccc21	none
COCCCNC(=O)Cc1ccc(S(=O)(=O)N2CCOCC2)s1	none
CCOC(=O)C(NC(C)=O)(OCc1ccccc1)C(F)(F)F (stereo unspecified)	none
COCCNc1nc(-c2cc(C(=O)Nc3ccccc3)on2)cc(C(C)C)n1	none | LAP4 cherry2 inactive | MEP2-GFP pick2 inactive | RPL19A-GFP pick2 inactive | CIT2 GFP CP2 inactive | AGP1-GFP pick2 inactive
CCCOc1ccc(C(=O)NNC(=S)NC(=O)CC)cc1	LAP4-GFP MLPCN 258.8 | Yeast autofluor inactive | s288c autofl DR inactive | TORC1 bypass gr inactive
CCOC(=O)N1CCN(C(=O)c2cccc(NS(=O)(=O)c3ccc(F)c(F)c3)c2)CC1	none
Cc1ccnc(NS(=O)(=O)c2ccc(NC(=O)C3CCCCC3)cc2)n1	none
Cc1cccc(CN2CCNC2=O)c1	none
Oc1c(Br)cc(Br)cc1C=Nc1ccc2[nH]ncc2c1	LAP4-GFP MLPCN 184 | Yeast autofluor inactive
Cc1ccccc1[C@@]1(C)ON(c2ccccc2C(F)(F)F)C1=O	none | LAP4 cherry2 inactive | MEP2-GFP pick2 inactive | RPL19A-GFP pick2 inactive | CIT2 GFP CP2 inactive | AGP1-GFP pick2 inactive | Yeast autofluor inactive
Cc1ccnc(N2C(=O)c3cccc4c([N+](=O)[O-])ccc(c34)C2=O)c1	CIT2-GFP yeast 181, LAP4-GFP MLPCN 232, MEP2 TOR yeast 312 | Yeast autofluor inactive
COCCN(C(=O)CCc1nnc(Cc2c[nH]c3ccccc23)o1)C(C)C	none
COc1ccc(Oc2nc(C)nc3c2oc2ccccc23)cc1	none (no result: CIT2-GFP yeast)
CN(C)c1cccc(C(=O)N(Cc2ccccc2)Cc2ccccc2)c1	none
O=C(O)c1ccc(O)cc1O	none
CCOC(=O)C(C(=O)OCC)C(C(=O)OCC)N1CCOCC1 (stereo unspecified)	LAP4-GFP MLPCN 180 | Yeast autofluor inactive
O=C(O)c1cccc(CSc2n[nH]c(-c3ccc(Cl)cc3Cl)n2)c1	none
CC[N+](C)(CC)CC(=O)OCC1C(C)C=C(C)CC1C (stereo unspecified)	none
COC(=O)c1cc(N2C(=O)C3C(C2=O)C2(C)C=CC3(C)O2)ccc1Cl (stereo unspecified)	LAP4-GFP MLPCN 162 | Yeast autofluor inactive
O=C1C2C3C=CC(CO)(O3)C2C(=O)N1c1ccc(-c2ccccc2)cc1 (stereo unspecified)	LAP4-GFP MLPCN 263 | Yeast autofluor inactive
CC(C)(C)C(=O)NC(=S)NNC(=O)c1ccc(-c2ccccc2)cc1	LAP4-GFP MLPCN 246 | Yeast autofluor inactive | s288c autofl DR inactive | TORC1 bypass gr inactive
O=C(Oc1oc(-c2ccco2)nc1C=Nc1ccccc1)c1ccoc1	LAP4-GFP MLPCN 217 | Yeast autofluor inactive
CCCCCCCCC/C(=N\O)c1ccccn1	LAP4-GFP MLPCN 227.9 | Yeast autofluor inactive
COc1ccc2c(/C=C/c3cc[n+](C)cc3)c[nH]c2c1	CIT2-GFP yeast 209.7, LAP4-GFP MLPCN 150.1, MEP2 TOR yeast 206.7 | Yeast autofluor inactive
NC(=O)c1cc(Br)cc2c3c([nH]c12)CCCC3	none
CCCCOc1ccc(C(=O)NNC(=S)NC(=O)CC)cc1	LAP4-GFP MLPCN 299 | LAP4 cherry2 331 | MEP2-GFP pick2 155 | RPL19A-GFP pick2 inactive | CIT2 GFP CP2 167 | AGP1-GFP pick2 inactive | Yeast autofluor inactive
COc1cc(-c2nnc(SCC(=O)c3ccccc3)o2)cc(OC)c1OC	none
COc1ccccc1C(=O)NNC(=S)NC(=O)c1ccco1	LAP4-GFP MLPCN 268 | LAP4 cherry2 335 | MEP2-GFP pick2 180 | RPL19A-GFP pick2 inactive | CIT2 GFP CP2 inactive | AGP1-GFP pick2 inactive | Yeast autofluor inactive
O=C(c1ccc(Cl)c(S(=O)(=O)N2CCOCC2)c1)N1CCCC1	none
CCN1c2ccccc2N(C)C1(C)c1ccccc1 (stereo unspecified)	none
CCCOc1ccc(C(=O)NNC(=S)NC(C)=O)cc1	none
C[n+]1ccccc1Nc1cc([N+](=O)[O-])ccc1N	none
C#CCOCCOCCOCCNc1nc(N2CCN(C(=O)CCCCCCCCCCNC(=O)[C@H](CCCCN)n3cc(C)nn3)CC2)nc(N2CCN(C(=O)CCCCCCCCCCNC(=O)[C@H](CCCN=C(N)N)n3cc(C[C@@H](C)CC)nn3)CC2)n1	LAP4-GFP MLPCN 191 | LAP4 cherry2 inactive | MEP2-GFP pick2 169 | RPL19A-GFP pick2 inactive | CIT2 GFP CP2 inactive | AGP1-GFP pick2 inactive | Yeast autofluor inactive
CCCCC1OC23CCCCC2C(C#N)(C(=N)O3)C1(C#N)C#N (stereo unspecified)	MEP2 TOR yeast 189 | Yeast autofluor inactive
COc1ccc(C(=O)NN=C2CCCC2)cc1	none
CCn1c(CSc2nnc3ccccn23)nc2cc(C(=O)O)ccc21	none

Assay outcomes from PubChem.
